Assay results taken from the supplement of paper PMC13380429.

System: Vero E6 infected with SARS-CoV-2
Assay: inhibition of SARS-CoV-2 cytopathic effect; higher = more antiviral protection, active = above 15
Details: 48 h

Measured: inhibition of SARS-CoV-2 cytopathic effect

c1ccc(NCc2ccc(CNc3ccccn3)cc2)nc1
inactive: 1 nM 0.1% | 8.33 nM 0.65% | 100 nM -3.43% | 833.33 nM -0.24% | 10000 nM -0.68%

O=C(O)C(Cc1ccccc1[N+](=O)[O-])=NNc1nc(-c2ccc(Cl)c(Cl)c2)cs1
inactive: 1 nM 4.49% | 8.33 nM -0.65% | 100 nM -1.01% | 833.33 nM 3.78% | 10000 nM 0.02%

CCC(=O)Nc1cccc(Oc2nc(Nc3ccc(N4CCN(C)CC4)cc3OC)ncc2Cl)c1
inactive: 1 nM -2.36% | 8.33 nM -1.81% | 100 nM -3.83% | 833.33 nM -2.5% | 10000 nM 1.78%

CC[C@H](c1ccc(O)cc1)[C@@H](CC)c1ccc(O)cc1 [hexestrol]
inactive: 1 nM -3.59% | 8.33 nM -0.58% | 100 nM -0.76% | 833.33 nM -3.14% | 10000 nM 2.9%

CNC(=O)[C@H](Cc1ccccc1)NC(=O)[C@H](CC(C)C)[C@H](CSc1cccs1)C(=O)NO [batimastat]
inactive: 1 nM -1.9% | 8.33 nM -1.84% | 100 nM -3.51% | 833.33 nM -9.99% | 10000 nM -12.5%

CCOc1nc2cccc(C(=O)OC(C)OC(=O)OC3CCCCC3)c2n1Cc1ccc(-c2ccccc2-c2nn[nH]n2)cc1 (stereo not given) [candesartan-cilexetil]
inactive: 1 nM -0.98% | 8.33 nM -0.29% | 100 nM -1.43% | 833.33 nM -3.03% | 10000 nM -2.32%

CN[C@H](CC(C)C)C(=O)N[C@H]1C(=O)N[C@@H](CC(N)=O)C(=O)N[C@H]2C(=O)N[C@H]3C(=O)N[C@H](C(=O)N[C@H](C(=O)O)c4cc(O)cc(O)c4-c4cc3ccc4O)[C@H](O)c3ccc(c(Cl)c3)Oc3cc2cc(c3O[C@@H]2O[C@H](CO)[C@@H](O)[C@H](O)[C@H]2O[C@H]2C[C@](C)(N)[C@H](O)[C@H](C)O2)Oc2ccc(cc2Cl)[C@H]1O
inactive: 1 nM 0.55% | 8.33 nM 1.31% | 100 nM -0.56% | 833.33 nM 3.7% | 10000 nM 0.87%

CC#CCC(C)[C@H](O)/C=C/[C@@H]1[C@H]2C/C(=C/CCCC(=O)O)C[C@H]2C[C@H]1O (stereo not given in full) [iloprost]
inactive: 1 nM -0.22% | 8.33 nM -1.1% | 100 nM -0.18% | 833.33 nM -2.21% | 10000 nM -1.94%

CCC[C@H](NC(=O)[C@@H]1[C@H]2CCC[C@H]2CN1C(=O)[C@@H](NC(=O)[C@@H](NC(=O)c1cnccn1)C1CCCCC1)C(C)(C)C)C(=O)C(=O)NC1CC1 [telaprevir]
inactive: 1 nM 0.02% | 8.33 nM -0.75% | 100 nM 0.71% | 833.33 nM 5.12% | 10000 nM -2.66%

Cc1nc(C)c(Cl)c(O)c1Cl [clopidol]
inactive: 1 nM -2.81% | 8.33 nM -1.24% | 100 nM 1.07% | 833.33 nM 0.96% | 10000 nM 1.78%

C=CC(=O)c1ccc2ccccc2c1 [JAK3-inhibitor-V]
inactive: 1 nM -1.46% | 8.33 nM -1.7% | 100 nM -2.73% | 833.33 nM -2.88% | 10000 nM 1.9%

NC(=O)CN1CC(c2ccccc2)CC1=O (stereo not given) [phenylpiracetam]
inactive: 1 nM 1.63% | 8.33 nM -10.6% | 100 nM 2.27% | 833.33 nM 1.14% | 10000 nM -0.44%

CCN(C)C(=O)Oc1cccc([C@H](C)N(C)C)c1 [rivastigmine]
inactive: 1 nM -1.4% | 8.33 nM 0.73% | 100 nM 2.11% | 833.33 nM -1.22% | 10000 nM -1.56%

O=C1NN(C(=O)Nc2ccc(Br)cc2)[C@@H](c2ccccc2)[C@@H]1c1ccccc1
inactive: 1 nM 0.57% | 8.33 nM 1.35% | 100 nM -2.12% | 833.33 nM -0.26% | 10000 nM -1.96%

O=c1cc[nH]c(=O)[nH]1 [uracil]
inactive: 1 nM -0.48% | 8.33 nM 2.2% | 100 nM 2.09% | 833.33 nM 1.66% | 10000 nM -2.12%

CCCCCCNC(=O)n1cc(F)c(=O)[nH]c1=O [carmofur]
inactive: 1 nM 2.01% | 8.33 nM 4.18% | 100 nM 2.63% | 833.33 nM 2.67% | 10000 nM 4.01%

COCCOC(=O)C1=C(C)NC(C)=C(C(=O)OC/C=C/c2ccccc2)C1c1cccc([N+](=O)[O-])c1 (stereo not given) [cilnidipine]
inactive: 1 nM -1.01% | 8.33 nM -0.52% | 100 nM 0.89% | 833.33 nM 0.38% | 10000 nM 7.9%

O=C(O)CCCC[C@@H]1CCSS1 [thioctic-acid]
inactive: 1 nM 0.04% | 8.33 nM -0.43% | 100 nM -1.56% | 833.33 nM 1.13% | 10000 nM -3.32%

Cc1ccccc1C(=O)Nc1ccc(C(=O)N2CCCC(O)c3cc(Cl)ccc32)c(C)c1 (stereo not given) [tolvaptan]
inactive: 1 nM 1.52% | 8.33 nM 1.94% | 100 nM 0.74% | 833.33 nM -1.55% | 10000 nM 1.54%

COc1cc(N2CCC(O)CC2)ccc1Nc1cc(Nc2ccccc2S(=O)(=O)C(C)C)c2cc[nH]c2n1
inactive: 1 nM 5.38% | 8.33 nM 3.7% | 100 nM -1.89% | 833.33 nM 0.98% | 10000 nM -7.51%

NS(=O)(=O)NCCNc1nonc1/C(=N/O)Nc1ccc(F)c(Br)c1
inactive: 1 nM -1.72% | 8.33 nM -0.99% | 100 nM -3.11% | 833.33 nM 3.1% | 10000 nM -1.01%

CS(=O)(=O)n1cc2c(n1)CN([C@H]1CO[C@H](c3cc(F)ccc3F)[C@@H](N)C1)C2 [omarigliptin]
inactive: 1 nM -0.75% | 8.33 nM 1.81% | 100 nM 0.23% | 833.33 nM 1.96% | 10000 nM 0.42%

C[C@@H]1CN(CCCn2c3ccccc3c3ccccc32)C[C@H](C)N1 [rimcazole]
inactive: 1 nM -0.92% | 8.33 nM -0.33% | 100 nM 0.18% | 833.33 nM -2.52%
active: 10000 nM 31.1%

C=CCC1(CC(C)C)C(=O)NC(=O)NC1=O [butalbital]
inactive: 1 nM -0.15% | 8.33 nM 4.37% | 100 nM 2.7% | 833.33 nM 1.69% | 10000 nM 1.37%

Clc1ccc2c(N3CCN(CCCN4CCN(c5ccnc6cc(Cl)ccc56)CC4)CC3)ccnc2c1 [piperaquine-phosphate]
inactive: 1 nM -0.04% | 8.33 nM 1.25% | 100 nM -0.14% | 833.33 nM -1.37% | 10000 nM -2.6%

COC(=O)c1ccccc1O [methyl-salicylate]
inactive: 1 nM 0.7% | 8.33 nM 2.86% | 100 nM 2.42% | 833.33 nM -0.42% | 10000 nM -3.74%

O=C(O)c1ccc(CN2CCC(CN[C@@H]3C[C@H]3c3ccccc3)CC2)cc1
inactive: 1 nM 0.72% | 8.33 nM 1.52% | 100 nM 1.24% | 833.33 nM 3.6% | 10000 nM 2.94%

CC(=O)NCCc1c[nH]c2ccccc12 [N-acetyltryptamine]
inactive: 1 nM 0.9% | 8.33 nM 2.35% | 100 nM 2.28% | 833.33 nM -0.38% | 10000 nM 2.53%

CC/C(=C(/CC)c1ccc(OP(=O)(O)O)cc1)c1ccc(OP(=O)(O)O)cc1 [fosfestrol]
inactive: 1 nM -0.34% | 8.33 nM 2.21% | 100 nM -0.95% | 833.33 nM 0.3% | 10000 nM -0.17%

CCCCCCCCN=c1ccn(CCCCCCCCCCn2ccc(=NCCCCCCCC)cc2)cc1 [octenidine]
inactive: 1 nM 0.26% | 8.33 nM 2.35% | 100 nM 0% | 833.33 nM -7.17% | 10000 nM -19.8%

NC1=NCC2c3ccccc3Cc3ccccc3N12 (stereo not given) [epinastine]
inactive: 1 nM -1.87% | 8.33 nM -1.14% | 100 nM 0.71% | 833.33 nM 7.29% | 10000 nM 1.93%

CCNC(=O)CCC/C=C\C[C@@H]1[C@@H](/C=C/[C@@H](O)CCc2ccccc2)[C@H](O)C[C@@H]1O [bimatoprost]
inactive: 1 nM -2.31% | 8.33 nM -0.42% | 100 nM -0.15% | 833.33 nM -0.88% | 10000 nM 3.04%

c1ccc(N2CCN(Cc3nc4ccccc4[nH]3)CC2)nc1
inactive: 1 nM 3.44% | 8.33 nM 2.21% | 100 nM -0.12% | 833.33 nM 0.36% | 10000 nM -0.76%

NS(=O)(=O)OC[C@@H]1C[C@@H](n2ccc3c(N[C@H]4CCc5ccccc54)ncnc32)C[C@@H]1O [pevonedistat]
inactive: 1 nM 1.08% | 8.33 nM 1.45% | 100 nM 2.73% | 833.33 nM -1.35% | 10000 nM -9.75%

O=C(NC1CCNCC1)[C@@H]1CC[C@@H]2CN1C(=O)N2OS(=O)(=O)O [relebactam]
inactive: 1 nM 0.07% | 8.33 nM 1.87% | 100 nM 1.26% | 833.33 nM -0.84% | 10000 nM -1.06%

CN(C)CCNc1nc2cc(O)ccc2c2c1C(=O)c1ccccc1-2
inactive: 1 nM 0.16% | 8.33 nM 1.19% | 100 nM -1.3% | 833.33 nM -7.91% | 10000 nM -23.6%

Cn1nnnc1SCC1=C(C(=O)O)N2C(=O)[C@@H](NC(=O)[C@H](OC=O)c3ccccc3)[C@H]2SC1 [cefamandole-nafate]
inactive: 1 nM -1.93% | 8.33 nM -0.03% | 100 nM -2.69% | 833.33 nM -3.24% | 10000 nM -0.65%

CC(C)SC(=N)N [S-isopropylisothiourea]
inactive: 1 nM 1.63% | 8.33 nM 0.91% | 100 nM 3.8% | 833.33 nM 0.88% | 10000 nM 2.04%
